{"source": "PubChem BioAssay (NCI)", "note": "This is part of a sample that, as a whole, favours compounds with a hit. Of some 83,000 tested, about 20% had one in any assay.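 Treatment: one concentration, 48 hours, 96-well format. Scoring: percent growth, with anything below 10 considered active.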 Unmarked numbers belong to inactive results. Active and inactive are the calls of the source."}
{"system": "U251 CNS", "test": "NCI-60 one-dose screen, 48 h (100 = growth as untreated, 0 = no growth, -100 = all killed)", "conditions": "10 µM unless noted"}
{"smiles": "CC/C=C\\C[C@H](O)C/C=C1/C(=O)C=C[C@@H]1C/C=C\\CCCC(=O)N(C)C", "growth": "-31% (active)"}
{"smiles": "CNC(=O)c1[nH]cc(-c2ccc(OC)cc2)c1-c1cc(OC)c2c(c1OC)OCO2", "growth": "98.4%"}
{"smiles": "O=C(/C=C/c1cccs1)Nc1ncc(Cc2ccccc2F)s1", "growth": "17%"}
{"smiles": "CCCn1cc2c(=O)nc3sc(Cc4ccccc4)c(C)n3c2n1", "growth": "93.2%"}
{"smiles": "CCC(C)N(CCNc1cc(OC)cc2cccnc12)CC(C)C", "note": "(stereo unspecified)", "growth": "99.4%"}
{"smiles": "C1CCC([PH+](C2CCCCC2)C2CCCCC2[PH+](C2CCCCC2)C2CCCCC2)CC1.[Au].[CH-]1CCCCC1C1CCCC[N-]1", "note": "(stereo unspecified)", "growth": "-84.3% (active)"}
{"smiles": "O=C1/C(=C/c2ccccc2Br)COc2ccc(O)cc21", "growth": "46.1%"}
{"smiles": "O=C(Nc1ccccc1O)c1ccc(CNC(=O)c2sccc2Nc2ccnc(C(F)(F)F)c2)cc1", "growth": "40.6%"}
{"smiles": "N#Cc1c(-c2ccc(Cl)cc2)nc(NN2C(=O)c3ccccc3C2=O)nc1N1CCOCC1", "growth": "106%"}
{"smiles": "O=C(OC(CO)C(=O)NC12CC3CC(CC(C3)C1)C2)c1ccc(Cl)cc1", "note": "(stereo unspecified)", "growth": "96.7%"}
{"smiles": "COc1ccc(/C=N/C2=C(C#N)C(c3ccccc3)c3ccc4ccccc4c3O2)cc1", "note": "(stereo unspecified)", "growth": "18.5%"}
{"smiles": "CC(C)c1ccc(C(=O)Nc2sc3c(c2C(N)=O)CCC(=O)C3)cc1", "growth": "-3.68% (active)"}
{"smiles": "N=C(N)c1ccc(-c2ccc(-c3ccc(Cl)cc3Cl)s2)cc1", "growth": "-45.4% (active)"}
{"smiles": "O=C(/C=C/c1cccc(Cl)c1)c1ccc(Nc2nc(Nc3ccc(F)cc3)nc(Nc3ccc(Cl)cc3)n2)cc1", "growth": "112%"}
{"smiles": "COc1c(B(O)O)cccc1-c1nc2c(F)cc3[nH]ncc3c2c2c1CCCC2", "growth": "13.6%"}
{"smiles": "N#Cc1ccc(O)c(C2=NCC(c3ccccc3)O2)c1", "note": "(stereo unspecified)", "growth": "19.6%"}
{"smiles": "COC(=O)c1nc(-c2ccccc2)oc1S(=O)(=O)Cc1ccccc1", "growth": "94.2%"}
{"smiles": "OCCn1cc(-c2nc(-c3c[nH]c4ncccc34)cs2)c2cc(F)ccc21", "growth": "62.9%"}
{"smiles": "O=[N+]([O-])c1cccc(-c2nc3cc4nc5ccccc5[nH]c4cc3n2)c1", "growth": "98.2%"}
{"smiles": "CN(C)c1ccc(C(=O)OCCCCCCl)cc1", "growth": "99.7%"}
{"smiles": "CC(C)COc1nc2c(c(=O)n(C)c(=O)n2C)n1C", "growth": "101%"}
{"smiles": "Nc1nc(-c2ccc(Cl)cc2)nc2c1sc(=S)n2-c1ccccc1", "growth": "17.7%"}
{"smiles": "Cc1ccc(NC(=O)c2sc3nc(C)c(Br)c(C)c3c2N)cc1", "growth": "50.8%"}
{"smiles": "Cc1cc(N2CCCCC2)cc(C)c1-c1csc(NC(=O)c2ccncc2)n1", "growth": "63%"}
{"smiles": "CCN1C(=S)N(c2ccccc2)C2C1NN=c1s/c(=C3\\C(=O)N(C(C)C)c4ccccc43)c(=O)n12", "note": "(stereo unspecified)", "growth": "64.6%"}
{"smiles": "O=C(N(c1ccccc1)c1ccccc1)n1cc(I)c2nc(Cl)nc(Cl)c21", "growth": "24.2%"}
{"system": "PC-3 prostate", "test": "NCI-60 one-dose screen, 48 h (100 = growth as untreated, 0 = no growth, -100 = all killed)", "conditions": "10 µM unless noted"}
{"smiles": "CCCCCCCC[C@@H]1N[C@@H](C(=O)OC)Cc2c1[nH]c1ccccc21", "growth": "94.6%"}
{"smiles": "COC(=O)c1cc(N=C2NC(=O)/C(=C/C=C/c3ccccc3)S2)ccc1O", "growth": "30%"}
{"smiles": "CSc1nnc(-c2cc3c([nH]c4ccccc43)c(-c3cccc(O)c3)n2)n1-c1ccccc1", "growth": "29.9%"}
{"smiles": "Cc1ccc(-c2nc([P+](c3ccccc3)(c3ccccc3)c3ccccc3)c(S(=O)(=O)c3ccc(C)cc3)o2)cc1", "growth": "11.2%"}
{"smiles": "O=S(=O)(NCCNc1nccc(-c2c(-c3ccc(F)c(O)c3)nc3occn23)n1)c1ccc(Cl)cc1", "growth": "79.8%"}
{"smiles": "COc1ccc2c(c1)c(-c1nc(-c3c[nH]c4ccncc34)cs1)cn2C", "growth": "-81.1% (active)"}
{"smiles": "CC(C)c1ccc(C(=O)Nc2nc3ccc(O)c(CN(C)C)c3s2)cc1", "growth": "83%"}
{"smiles": "O=C1Nc2ccccc2/C1=C/c1nc2ccccc2c(=O)[nH]1", "growth": "77.7%"}
{"smiles": "O=C(c1ccccc1)c1ccc(C2CCCCC2)cc1", "growth": "103%"}
{"smiles": "C=CC(=O)N1CCN(c2cccc(Oc3nccc(Nc4nnc(-c5ccc(Br)cc5)s4)n3)c2)CC1", "growth": "61.1%"}
{"smiles": "O=C1C(Cl)=C(Nc2ccc(S(=O)(=O)N3CCOCC3)cc2)C(=O)c2ccccc21", "growth": "46%"}
{"smiles": "CCOC(=O)C1=C(C)NC(=O)NC1c1c(Cl)n(CCCl)c2ccccc12", "note": "(stereo unspecified)", "growth": "91.7%"}
{"smiles": "CCCC/C=C/[C@@H]1C[C@H]1CCO", "growth": "95.5%"}
{"smiles": "C=C(CBr)[C@@H]1CC[C@]2(C(=O)O)CC[C@]3(C)[C@H](CC[C@@H]4[C@@]5(C)CCC(=O)C(C)(C)[C@@H]5CC[C@]43C)[C@@H]12", "growth": "57.4%"}
{"smiles": "CC/C=C\\C[C@H](O)C/C=C1/C(=O)C=C[C@@H]1C/C=C\\CCCC(=O)N(C)C", "growth": "2.37% (active)"}
{"smiles": "CNC(=O)c1[nH]cc(-c2ccc(OC)cc2)c1-c1cc(OC)c2c(c1OC)OCO2", "growth": "92.1%"}
{"smiles": "O=C(/C=C/c1cccs1)Nc1ncc(Cc2ccccc2F)s1", "growth": "29.6%"}
{"smiles": "CCCn1cc2c(=O)nc3sc(Cc4ccccc4)c(C)n3c2n1", "growth": "98.5%"}
{"smiles": "CCC(C)N(CCNc1cc(OC)cc2cccnc12)CC(C)C", "note": "(stereo unspecified)", "growth": "83.5%"}
{"smiles": "C1CCC([PH+](C2CCCCC2)C2CCCCC2[PH+](C2CCCCC2)C2CCCCC2)CC1.[Au].[CH-]1CCCCC1C1CCCC[N-]1", "note": "(stereo unspecified)", "growth": "-16.7% (active)"}
{"smiles": "O=C1/C(=C/c2ccccc2Br)COc2ccc(O)cc21", "growth": "60.7%"}
{"smiles": "O=C(Nc1ccccc1O)c1ccc(CNC(=O)c2sccc2Nc2ccnc(C(F)(F)F)c2)cc1", "growth": "35.2%"}
{"smiles": "N#Cc1c(-c2ccc(Cl)cc2)nc(NN2C(=O)c3ccccc3C2=O)nc1N1CCOCC1", "growth": "110%"}
{"smiles": "O=C(OC(CO)C(=O)NC12CC3CC(CC(C3)C1)C2)c1ccc(Cl)cc1", "note": "(stereo unspecified)", "growth": "98.6%"}
{"smiles": "COc1ccc(/C=N/C2=C(C#N)C(c3ccccc3)c3ccc4ccccc4c3O2)cc1", "note": "(stereo unspecified)", "growth": "8.18% (active)"}
{"smiles": "CC(C)c1ccc(C(=O)Nc2sc3c(c2C(N)=O)CCC(=O)C3)cc1", "growth": "-44.7% (active)"}
{"smiles": "N=C(N)c1ccc(-c2ccc(-c3ccc(Cl)cc3Cl)s2)cc1", "growth": "0.127% (active)"}
{"smiles": "O=C(/C=C/c1cccc(Cl)c1)c1ccc(Nc2nc(Nc3ccc(F)cc3)nc(Nc3ccc(Cl)cc3)n2)cc1", "growth": "98.8%"}
{"smiles": "COc1c(B(O)O)cccc1-c1nc2c(F)cc3[nH]ncc3c2c2c1CCCC2", "growth": "13.8%"}
{"smiles": "N#Cc1ccc(O)c(C2=NCC(c3ccccc3)O2)c1", "note": "(stereo unspecified)", "growth": "31.6%"}
{"smiles": "COC(=O)c1nc(-c2ccccc2)oc1S(=O)(=O)Cc1ccccc1", "growth": "91.6%"}
{"smiles": "OCCn1cc(-c2nc(-c3c[nH]c4ncccc34)cs2)c2cc(F)ccc21", "growth": "48.7%"}
{"smiles": "O=[N+]([O-])c1cccc(-c2nc3cc4nc5ccccc5[nH]c4cc3n2)c1", "growth": "93.2%"}
{"smiles": "CN(C)c1ccc(C(=O)OCCCCCCl)cc1", "growth": "87.1%"}
{"smiles": "CC(C)COc1nc2c(c(=O)n(C)c(=O)n2C)n1C", "growth": "102%"}
{"smiles": "Nc1nc(-c2ccc(Cl)cc2)nc2c1sc(=S)n2-c1ccccc1", "growth": "62.1%"}
{"smiles": "Cc1ccc(NC(=O)c2sc3nc(C)c(Br)c(C)c3c2N)cc1", "growth": "53.7%"}
{"smiles": "Cc1cc(N2CCCCC2)cc(C)c1-c1csc(NC(=O)c2ccncc2)n1", "growth": "48.1%"}
{"smiles": "CCN1C(=S)N(c2ccccc2)C2C1NN=c1s/c(=C3\\C(=O)N(C(C)C)c4ccccc43)c(=O)n12", "note": "(stereo unspecified)", "growth": "79.3%"}
{"smiles": "O=C(N(c1ccccc1)c1ccccc1)n1cc(I)c2nc(Cl)nc(Cl)c21", "growth": "32.1%"}
